# Results: paper PMC4336329 (PLoS ONE, 2015)
# About 14,000 (4.5%) of roughly 310,000 compounds showed an effect of 50% or more. The effect is printed as a negative number. For the sample, strong results were picked, then their nearest neighbours and some compounds at random.
# Biological target: human ether-à-go-go-related gene (hERG) potassium channel (human, UniProt Q12809)
# Assay: primary screen, population patch clamp on CHO cells stably expressing hERG; higher = less effect of the substance
# 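Note: peak tail current of the secondary pulse compared with the same well before compound.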
# Chain of human ether-à-go-go-related gene (hERG) potassium channel (Q12809 whole entry, looked up): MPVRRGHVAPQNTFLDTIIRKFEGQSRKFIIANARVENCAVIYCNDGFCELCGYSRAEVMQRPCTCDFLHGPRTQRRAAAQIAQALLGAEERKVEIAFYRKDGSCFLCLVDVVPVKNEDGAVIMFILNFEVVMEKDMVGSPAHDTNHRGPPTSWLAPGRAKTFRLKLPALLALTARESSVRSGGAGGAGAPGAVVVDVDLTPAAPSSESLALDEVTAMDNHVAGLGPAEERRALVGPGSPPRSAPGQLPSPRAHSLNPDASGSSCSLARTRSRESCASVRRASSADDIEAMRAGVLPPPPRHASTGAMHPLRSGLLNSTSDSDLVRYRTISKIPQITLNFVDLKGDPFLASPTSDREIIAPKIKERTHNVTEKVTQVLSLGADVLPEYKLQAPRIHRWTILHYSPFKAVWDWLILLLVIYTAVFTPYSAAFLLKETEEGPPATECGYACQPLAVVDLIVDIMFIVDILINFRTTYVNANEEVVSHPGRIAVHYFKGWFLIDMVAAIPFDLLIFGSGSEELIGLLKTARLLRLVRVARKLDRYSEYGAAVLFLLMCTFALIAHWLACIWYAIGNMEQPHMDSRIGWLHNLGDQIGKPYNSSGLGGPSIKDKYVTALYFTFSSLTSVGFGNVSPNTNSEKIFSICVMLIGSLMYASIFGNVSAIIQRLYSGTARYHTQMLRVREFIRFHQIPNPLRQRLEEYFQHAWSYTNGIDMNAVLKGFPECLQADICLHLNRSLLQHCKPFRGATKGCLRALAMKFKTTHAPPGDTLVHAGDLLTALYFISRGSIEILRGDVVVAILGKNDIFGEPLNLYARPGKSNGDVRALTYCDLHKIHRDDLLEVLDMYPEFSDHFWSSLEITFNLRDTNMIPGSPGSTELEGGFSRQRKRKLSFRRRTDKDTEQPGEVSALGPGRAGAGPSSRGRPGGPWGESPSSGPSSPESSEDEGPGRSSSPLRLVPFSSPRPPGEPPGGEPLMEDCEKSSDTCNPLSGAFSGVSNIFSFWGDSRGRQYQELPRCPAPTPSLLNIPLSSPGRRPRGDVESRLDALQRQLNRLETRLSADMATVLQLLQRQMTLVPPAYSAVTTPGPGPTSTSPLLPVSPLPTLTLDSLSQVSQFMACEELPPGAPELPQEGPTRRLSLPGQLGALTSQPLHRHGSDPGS
row,SMILES,"hERG current change (%, negative = inhibition) at 10uM"
1,Cc1ccc(NC(=O)C2CCCN2C(=O)c2cccs2)cc1C (stereo not drawn),-25.5%
2,CCSCc1nnc(SCC(=O)Nc2cccc(C(C)=O)c2)n1C,11.9%
3,O=C(Cc1ccc(Cl)cc1Cl)NCC1(N2CCOCC2)CCCCC1,5.44%
4,Cc1ccc(NC(=O)N(CCCN2CCOCC2)Cc2cc3cc4c(cc3[nH]c2=O)OCO4)cc1,-42%
5,Cc1ccc(OCC(=O)N2CCN(C(=O)CCC3CCCC3)CC2)cc1,-54.3%
6,O=C(c1ccc(F)cc1)C1CCN(C(=O)Nc2ccc(F)cc2)CC1,-71.7%
7,C/C(CC(=O)Nc1cc(C)ccn1)=N\NC(=O)C(=O)NC(C)C,12.5%
8,CCCCN(C(=O)Cc1ccc(S(=O)(=O)N2CCOCC2)s1)c1c(N)n(CCCC)c(=O)[nH]c1=O,0.586%
9,Cc1ccc(C)c(NC(=O)c2cc(S(=O)(=O)N3CCCCC3)ccc2N2CCOCC2)c1,-62.7%
10,CN1CCN(CCCNC(=O)c2cc3c(=O)oc4ccccc4c3s2)CC1,-14.2%
11,O=C(O)c1ccc(/C=N/N2CCN(C3c4ccccc4-c4ccccc43)CC2)cc1,12.1%
12,Cc1ccc(OCc2ccc(C(=O)N3CCOCC3)cc2)cc1C,-12.7%
13,CCOC(=O)CCc1c(C)nc2cc(-c3ccc(Cl)cc3)[nH]n2c1=O,-7.09%
14,CCOc1ccc(-c2nc(C#N)c(NCC(C)C)o2)cc1,7.61%
15,CC(=O)c1ccc(N2CCN(C(=O)C3CCN(S(=O)(=O)c4ccc(F)cc4)CC3)CC2)cc1,-52.6%
16,O=C(O)c1cc([N+](=O)[O-])ccc1C(=O)Nc1ccccc1,12.7%
17,O=C(CSc1nc2[nH]ncc2c(=O)[nH]1)Nc1cccc(Cl)c1,4.2%
18,Cc1cc(C(=O)Nc2c(C)nn(Cc3ccc(Cl)cc3)c2C)no1,-15.4%
19,CC(C)=C(NC(=O)c1ccccc1)C(=O)NCCc1nc2ccccc2[nH]1,9.91%
20,Cc1ccc(NC(=S)N(CCCN2CCOCC2)Cc2ccco2)cc1Cl,-36.6%
21,CC(NC(=O)C(=O)N1CCOCC1)C(c1cccs1)N1CCN(c2ccccc2)CC1 (stereo not drawn),8.31%
22,COc1cccc2c1OCC(CN1CCN(Cc3ccccc3F)C(CCO)C1)=C2 (stereo not drawn),-19.3%
23,c1ccc(-c2nnc(SCc3nc4ccccc4[nH]3)n2Cc2ccco2)cc1,-22.4%

row,SMILES,"hERG current change (%, negative = inhibition) at 10uM"
1,COCCn1c(=S)[nH]c2ccccc21,28.7%
2,Cc1nn(C)c(C(=O)N2CCN(C(=O)c3ccco3)CC2)c1[N+](=O)[O-],8.95%
3,Oc1cccc(Nc2nc(-c3ccccc3)nc3ccccc23)c1,9.56%
4,C=CCc1ccc(OCCCCCN2CCOCC2)c(OC)c1.O=C(O)C(=O)O,-18.1%
5,CN(C)CCNC(=O)CN1C(=O)CSc2ccc(S(=O)(=O)N3CCCCC3)cc21,12.5%
6,CS(=O)(=O)NCCNc1ccc(C(F)(F)F)cc1[N+](=O)[O-],-6.08%
7,Cc1nn(Cc2c(Cl)cccc2Cl)c(Cl)c1C(=O)O,14.4%
8,COc1cccc(O)c1CN1CCC(n2nccc2NC(=O)c2ccc3c(c2)OCO3)CC1,-24%
9,Cc1cc([N+](=O)[O-])nn1CCCC(=O)NCc1ccccc1,-5.8%
10,Cn1c(=O)n(C)c2cc(NC(=O)COc3ccc(F)cc3)ccc21,-41.8%
11,Cc1csc(Sc2ccc([N+](=O)[O-])cc2C(=O)OCC(=O)NC2CCCC(C)C2C)n1 (stereo not drawn),-26.2%
12,CC(=O)OCc1c(C(F)(F)F)nn(C)c1Oc1cccc(C(F)(F)F)c1,2.3%
13,CCOc1ncccc1C(=O)Nc1cc(S(=O)(=O)N2CCCCC2)ccc1Cl,20.5%
14,CN1CCN(CCCNC(=O)C2CCN(c3nnc(-n4cccc4)s3)CC2)CC1,20.2%
15,CN(C(=O)c1ccco1)c1nc(-c2ccc(Cl)cc2)cs1,8.09%
16,CC(=O)c1cccc(NC(=O)/C(=C\c2cccnc2)NC(=O)c2ccco2)c1,-10.6%
17,Cc1ccc(C(=O)CSc2ccccn2)cc1,-7.25%
18,COC(=O)C(C)n1cnc2c(nnn2-c2ccc(C)cc2)c1=O (stereo not drawn),-10.6%
19,NNC(=O)c1sc2nc(N3CCOCC3)c3c(c2c1N)CCCC3,11%
20,Cc1ccc(S(=O)(=O)NCCCn2ccnc2)cc1C(=O)NC(C)C,-1.56%
21,CCOC(=O)c1cc2c(=O)n3ccccc3nc2n(CC2CCCO2)c1=NC(=O)/C=C/c1ccccc1 (stereo not drawn),-35.7%
22,O=C(COC(=O)c1ccc([N+](=O)[O-])o1)Nc1cccc(S(=O)(=O)N2CCCCC2)c1,-56.6%
23,CCOc1ccc(OCC(=O)Nc2nccs2)cc1,19.8%

row,SMILES,"hERG current change (%, negative = inhibition) at 10uM"
1,CN1CCN(CCCN2c3ccccc3Sc3ccc(S(=O)(=O)N(C)C)cc32)CC1.CS(=O)(=O)O,-57.4%
2,CCN(CC(=O)Nc1c(F)cccc1F)C(=O)c1ccc2ccccc2n1,-19.6%
3,O=C(Nc1ccc2nc3ccccc3nc2c1)c1ccc(Br)cc1,17.9%
4,COCCn1c(=N)c(C(=O)NCCc2ccccc2)cc2c(=O)n3cccc(C)c3nc21,-82.9%
5,CC(C)(O)C#Cc1ccc(C(=O)N2CCN(c3ccc([N+](=O)[O-])cc3)CC2)cc1,-70.4%
6,N#CC1=C(N)OC2=C(C(=O)CCC2)C12CCN(C(=O)OCc1ccccc1)CC2,-55.9%
7,CC(C)C(NS(=O)(=O)/C=C/c1ccccc1)C(=O)NCc1ccc(F)cc1 (stereo not drawn),25.3%
8,CCOc1ccc(N(CC(=O)NCCc2ccc(OC)cc2)S(C)(=O)=O)cc1,-0.0301%
9,CN(C)CCCn1c(NC(=O)C2CCCCC2)nc2ccccc21,-27.3%
10,O=C(CNC(=O)c1ccccc1Cl)OCC(=O)N1CCc2ccccc21,-10.5%
11,CCS(=O)(=O)c1nc(S(=O)(=O)c2ccc(C)cc2)c(N2CCC3(CC2)OCCO3)s1,-35.4%
12,Cc1ccc(S(=O)(=O)N(C)c2ccc(OCC(=O)N3CCCCC3)cc2)cc1,-10.5%
13,N#Cc1ccc(C(c2nnnn2CCc2ccccc2)N2CCCCCC2)cc1 (stereo not drawn),-26.3%
14,CCc1ccc2c(CC(=O)Nc3cccc(S(=O)(=O)N4CCOCC4)c3)coc2c1,-0.796%
15,COC(=O)c1ccccc1NC(=O)NCc1ccccn1,-6.01%
16,CCCCN(C)CCCNC(=O)C1CCC(CNS(=O)(=O)c2c(C)cc(C)cc2C)CC1 (stereo not drawn),-77.3%
17,O=C1COc2ccc(C(=O)COC(=O)Cc3ccc(F)cc3)cc2N1,-23.8%
18,CC(=O)N(CCCN(C)C)c1nc2ccc(C)cc2s1.Cl,-7.07%
19,O=C(O)c1ccccc1-c1ccccc1C(=O)Nc1ccc2c(c1)[nH]c(=O)c1ccccc12,24.5%
20,O=C(CN(C(=O)c1ccccc1Cl)N1C(=O)C2C3C=CC(C3)C2C1=O)c1cccs1 (stereo not drawn),7.25%
21,Cn1c(=O)n(C)c2cc([N+](=O)[O-])c(N3CCN(CCO)CC3)cc21,24.9%
22,O=C(c1ccc(Br)cc1)N1CCC(C(=O)N2CCN(c3ccccc3)CC2)CC1,-68.5%
23,COc1ccc(N=C2NC(=O)CS2)c([N+](=O)[O-])c1,11.4%

row,SMILES,"hERG current change (%, negative = inhibition) at 10uM"
1,Cn1c(=O)c([N+](=O)[O-])c(NCC2CCCO2)c2ccccc21 (stereo not drawn),0.511%
2,N#CCC(=O)Nc1ccc(C(=O)OCC(=O)Nc2ccccc2-c2ccccc2)cc1,9.2%
3,COc1ccc(C(=O)Nc2ccc3c(c2)nc(CN2CCN(C(C)=O)CC2)n3C)cc1,-0.777%
4,O=C1N(Cc2cccnc2)C[C@@H]2C[C@@H](c3ccc4nsnc4c3)N3CCC[C@@]123,-11.3%
5,Cc1cc(Nc2ccc(C)c(C)c2)c2ccccc2n1,-66.9%
6,NNc1nnc2c3cc(F)ccc3n(Cc3ccccc3)c2n1,-22.4%
7,O=[N+]([O-])c1ccc(N2CCN(S(=O)(=O)c3ccccc3)CC2)cc1,-46.9%
8,O=C(NCc1ccc2c(c1)OCO2)C1CC(=O)N(CCc2ccc(Cl)cc2)C1 (stereo not drawn),-54.1%
9,O=C(COC(=O)CCNS(=O)(=O)c1ccc2c(c1)OCCO2)NC1CCCc2ccccc21 (stereo not drawn),-0.954%
10,Cn1c(=O)c(=O)n(C)c2cc(S(=O)(=O)N3CCN(Cc4ccccc4)CC3)ccc21,-63.4%
11,CC(C)CCN1CCN(CC(c2ccccc2)c2ccccc2)CC1CCO (stereo not drawn),-82.3%
12,CCCNC(=O)C1(CC2CC(c3ccccc3)=NO2)CCN(C(=O)c2cc(OCC)c(OCC)c(OCC)c2)CC1 (stereo not drawn),-34.6%
13,CCCC(=O)N1CCCC(C(=O)c2cccc(OC(C)C)c2)C1 (stereo not drawn),3.64%
14,CC1CSc2nnc(CCc3ccccc3)n21 (stereo not drawn),8.26%
15,Cc1csc(NC(=O)C2CCN(S(=O)(=O)c3cccs3)CC2)n1,-27.3%
16,O=C(CN1CCN(S(=O)(=O)c2ccc(Br)cc2)CC1)N/N=C/c1cccs1,-58.4%
17,O=C(NCc1ccco1)C1CC(c2ccc(Cl)c(Cl)c2)=NO1 (stereo not drawn),8.51%
18,Cc1nc2ccccc2c(=O)n1-c1ccc([N+](=O)[O-])cc1,7.26%
19,COc1ccc(N2CCN(C(=O)C(=O)c3cn(CC(=O)N4CCOCC4)c4ccccc34)CC2)cc1,2.05%
20,Cc1nc(SCC(=O)Nc2cccc(Cl)c2)n[nH]1,6.87%
21,CCN(CC1CCCN(CCc2cccc(OC)c2)C1)C(=O)C=C(C)C (stereo not drawn),-61.1%
